Laboratory results taken from PubChem BioAssay (Tox21).
Unmarked numbers belong to inactive results. Results filed as inconclusive are left out. Where a call stands in place of a potency, no number is given. Calls of active or inactive are those of the source. Unless noted, the call rests on the fitted dose curve; in most records, active means well fitted curve in the direction sought with a large enough effect in the repeat runs; inconclusive means weak or mixed curves; inactive means no such curve, though single readings can be large; an effect the other way counts as inactive or inconclusive.

How the values were obtained:
[1] = qHTS assay to identify small molecule agonists of the hypoxia (HIF-1) signaling pathway - cell viability counter screen (AID 1224844; calls by dose curve; further: nearly all actives have a fitted effect of over 50% in size; further: potency means the concentration at half of the fitted maximal effect)
Procedure, shortened: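 Viability counter screen: HRE-bla ME-180 cells plated 5 hrs before compound addition, treated 17 hrs at 37C and 5% CO2, then CellTiter-Glo added after the FRET reporter read; luminescence after 30 min.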

[2] = qHTS assay to identify small molecule agonists of H2AX (AID 1224845; active means well fitted activation curve with a large enough effect in the signal ratio in the repeat runs, not every such curve was filed as active; the % refers to the signal ratio)
Procedure, shortened: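 Phospho-H2AX Ser139 measured by HTRF (ex 320 nm; em 665 and 620 nm) after 24 hr antibody incubation. Compounds, 15 concentrations, 0.76% DMSO, were applied to CHO-K1 cells for 3hr at 37C before lysis.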

[3] = qHTS assay to identify small molecule agonists of the hypoxia (HIF-1) signaling pathway (AID 1224846; active means well fitted activation curve with a large enough effect in the signal ratio in the repeat runs, not every such curve was filed as active; the % refers to the signal ratio)
Procedure, shortened: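 Agonist mode reporter screen. ME-180 cells stably expressing bla under HRE control received test compounds in DMSO for 17 hrs (37C, 5% CO2), and beta-lactamase activity was then detected with the CCF4-AM FRET substrate.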

[4] = qHTS assay to identify small molecule agonists of H2AX - cell viability counter screen (AID 1224847; calls by dose curve; further: nearly all actives have a fitted effect of over 30% in size; further: potency means the concentration at half of the fitted maximal effect)
Procedure, shortened: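 CHO-K1 wt, 1000 cells/well, o/n 37C; cpds 15 conc, 3 h 37C, 0.76% DMSO; CellTiter-Glo, 30 min RT, luminescence.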

[5] = qHTS RealTime-Glo MT Cell Viability Assay in HepG2 cells - 24 hour (AID 1224867); further: nearly all actives have a fitted effect of over 50% in size; further: potency means the concentration at half of the fitted maximal effect
Procedure, shortened: (§1)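 qHTS, HepG2, 600 cells/well, RealTime-Glo (NanoLuc + prosubstrate) added with cells; 5 h preincubation; DMSO compound addition; 37 C; luminescence at 0/8/16/24/32/40 h.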

[6] = qHTS RealTime-Glo MT Cell Viability Assay in HEK293 cells - 32 hour (AID 1224868); further: nearly all actives have a fitted effect of over 50% in size; further: potency means the concentration at half of the fitted maximal effect
Procedure, shortened: (§2)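 Assay medium contained NanoLuc luciferase plus cell-permeant prosubstrate, added with HEK293 cells at 600 cells/well. After 5 h at 37 C/5% CO2 compounds were added; plates stayed at 37 C for 40 h with serial luminescence reads.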

[7] = A CellTox Green Cytotoxicity Assay to monitor cytotoxicity in HEK293 cells - 0 hour (AID 1224869); further: nearly all actives have a fitted effect of over 50% in size
Procedure, shortened: (§3)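 Dead-cell fluorescence measured kinetically: asymmetric cyanine dye, HEK293, 600 cells/well, 5 h settle, 23 nL cpd/DMSO, 37 C, reads 0–40 h every 8 h.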

[8] = qHTS RealTime-Glo MT Cell Viability Assay in HepG2 cells - 40 hour (AID 1224870); further: nearly all actives have a fitted effect of over 50% in size; further: potency means the concentration at half of the fitted maximal effect
Procedure, shortened: (§4)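 Real-time viability: cells seeded at 600 per well together with NanoLuc and cell-permeant prosubstrate, compounds added after 5 h incubation. Luminescence tracked at 0, 8, 16, 24, 32 and 40 h of exposure.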

[9] = A CellTox Green Cytotoxicity Assay to monitor cytotoxicity in HEK293 cells - 40 hour (AID 1224871); further: nearly all actives have a fitted effect of over 45% in size; further: potency means the concentration at half of the fitted maximal effect
Procedure, shortened: as §3

[10] = qHTS RealTime-Glo MT Cell Viability Assay in HEK293 cells - 16 hour (AID 1224872); further: nearly all actives have a fitted effect of over 50% in size; further: potency means the concentration at half of the fitted maximal effect
Procedure, shortened: as §2

[11] = qHTS RealTime-Glo MT Cell Viability Assay in HepG2 cells - 8 hour (AID 1224873); further: nearly all actives have a fitted effect of over 55% in size; further: potency means the concentration at half of the fitted maximal effect
Procedure, shortened: as §4

[12] = qHTS RealTime-Glo MT Cell Viability Assay in HEK293 cells - 40 hour (AID 1224874); settings: RealTime-Glo luminescence; max response: stronger effect = lower value; further: nearly all actives have a fitted effect of over 50% in size; further: potency means the concentration at half of the fitted maximal effect
Procedure, shortened: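 600 HEK293 cells per well, dispensed already mixed with RealTime-Glo MT reagents. Compound dosing came 5 h later. The same wells were read for luminescence at 0, 8, 16, 24, 32 and 40 h of exposure at 37 C.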

[13] = A CellTox Green Cytotoxicity Assay to monitor cytotoxicity in HepG2 cells - 16 hour (AID 1224876); further: nearly all actives have a fitted effect of over 45% in size; further: potency means the concentration at half of the fitted maximal effect
Procedure, shortened: (§5)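 First, HepG2 cells (600/well) mixed with reagent were plated; second, after 5 h at 37 C they received compounds via pintool; third, fluorescence was measured at 0 h through 40 h at 8 h intervals.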

[14] = qHTS RealTime-Glo MT Cell Viability Assay in HepG2 cells - 32 hour (AID 1224877); further: nearly all actives have a fitted effect of over 55% in size; further: potency means the concentration at half of the fitted maximal effect
Procedure, shortened: as §1

[15] = A CellTox Green Cytotoxicity Assay to monitor cytotoxicity in HepG2 cells - 24 hour (AID 1224878); further: nearly all actives have a fitted effect of over 45% in size; further: potency means the concentration at half of the fitted maximal effect
Procedure, shortened: as §5

[16] = qHTS assay to identify small molecule antagonists of the estrogen related receptor (ERR) signaling pathway from Tox21 library (AID 1224848); further: nearly all actives have a fitted effect of over 50% in size; further: potency means the concentration at half of the fitted maximal effect
Procedure, shortened: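 ERR cell line, 2,000 cells/well. 6 h settle, then compound (DMSO) added; 18 h at 37 C; ONE-Glo luminescence after 30 min RT.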

[17] = qHTS assay to identify small molecule agonists of the estrogen related receptor (ERR) signaling pathway from Tox21 library (AID 1224849; calls by dose curve; further: nearly all actives have a fitted effect of over 15% in size); settings: ERR reporter cell line, ONE-Glo luciferase, 18 h; at 92.4 µM (top of the series) unless noted
Procedure, shortened: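 Quantitative HTS in agonist format: NTP ERR cell line, compounds transferred in DMSO after 6 h plating, 18 h incubation at 37 C, ONE-Glo luminescence endpoint.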

[18] = A CellTox Green Cytotoxicity Assay to monitor cytotoxicity in HEK293 cells - 24 hour (AID 1224875); further: nearly all actives have a fitted effect of over 45% in size
Procedure, shortened: as §3

[19] = A CellTox Green Cytotoxicity Assay to monitor cytotoxicity in HepG2 cells - 40 hour (AID 1224879); further: nearly all actives have a fitted effect of over 40% in size; further: potency means the concentration at half of the fitted maximal effect
Procedure, shortened: as §5

| SMILES | Potency [1] | Potency [2] | outcome [3] | Potency [4] | Potency [5] | Potency [6] | Potency [7] | Potency [8] | Potency [9] | Potency [10] | Potency [11] | max response [12] | Potency [13] | Potency [14] | Potency [15] | Potency [16] | activity change, positive = activation [17] | Potency [12] | Potency [18] | Potency [19] |
| --- | --- | --- | --- | --- | --- | --- | --- | --- | --- | --- | --- | --- | --- | --- | --- | --- | --- | --- | --- | --- |
| C#CCOC(C(=O)OCCN(C)C)(c1ccccc1)c1ccccc1 | inactive | inactive | inactive | inactive | inactive | inactive | inactive | inactive | inactive | inactive | inactive | -21.3% | inactive | inactive | inactive |  |  |  |  |  |
| CO/C=C(/C(=O)OC)c1ccccc1COc1cccc(C(F)(F)F)n1 | inactive | inactive | inactive |  | inactive | 19.5 µM (active) | inactive | inactive | 3.89 µM (active) |  |  |  | inactive | inactive | inactive | 0.485 µM (active) | -45% | 6.16 µM (active) | inactive | inactive |
| CCCN(CCC)c1c([N+](=O)[O-])cc(S(C)(=O)=O)cc1[N+](=O)[O-] | inactive | inactive | inactive | inactive | inactive | 13.8 µM (active) | inactive | inactive | inactive | 15.5 µM (active) | inactive |  | inactive | inactive | inactive |  | -24.5% | 15.5 µM (active) |  | inactive |
| O=S(=O)(O)C(F)(F)C(F)(F)C(F)(F)C(F)(F)F | inactive | inactive | inactive |  | inactive |  | inactive | inactive | inactive |  | inactive |  |  | inactive | inactive |  |  |  | inactive | inactive |
| CN(N=O)c1ccc([N+](=O)[O-])cc1 | inactive | inactive | inactive |  | inactive | inactive | inactive | inactive | inactive | inactive | inactive | -1.54% | inactive | inactive | 43.6 µM (active) |  |  |  |  | 43.6 µM (active) |
| CCO[C@H]1O[C@@H]2OC3(C)CC[C@H]4[C@H](C)CC[C@@H]([C@H]1C)[C@@]24OO3 | inactive |  | inactive | inactive | inactive | inactive | inactive | inactive | inactive | inactive | inactive | -21.5% | inactive | inactive | inactive | 0.531 µM (active) | -53.8% [at 42.5 µM] |  | inactive | inactive |
| CCOP(=O)(OCC)O/C(=C/Cl)c1ccc(Cl)cc1Cl | inactive | inactive | inactive |  | inactive | 21.9 µM (active) | inactive | inactive | inactive |  | inactive |  | inactive | inactive | inactive | 6.86 µM (active) | -61.6% | 19.5 µM (active) | inactive | inactive |
| CS/C(C)=N/OC(=O)N(C)SN(C)C(=O)O/N=C(\C)SC |  | inactive | inactive |  |  | 49 µM (active) | inactive |  | 49 µM (active) | 38.9 µM (active) |  |  |  |  | 54.9 µM (active) |  | -68.2% | 43.6 µM (active) |  | 54.9 µM (active) |
| O=C=Nc1ccc(Cl)cc1 |  |  |  | inactive | inactive | inactive | inactive | inactive | inactive | inactive | inactive | -3% | inactive |  | inactive |  |  |  | inactive |  |
| CC(C)(C)C(O)C(Oc1ccc(Cl)cc1)n1cncn1 (centres undefined) |  | inactive | inactive | inactive | inactive | 12.3 µM (active) | inactive | inactive | 5.49 µM (active) |  | inactive |  |  | inactive | 43.6 µM (active) |  |  | 11 µM (active) | inactive | 43.6 µM (active) |
| IC(I)=C(I)I | 11 µM (active) |  |  | 31.8 µM (active) | 0.549 µM (active) | 6.92 µM (active) | inactive | 0.347 µM (active) | 54.9 µM (active) | 9.77 µM (active) | 1.55 µM (active) |  | 24.5 µM (active) | 0.436 µM (active) | 19.5 µM (active) | 19.3 µM (active) | -75.2% | 6.16 µM (active) |  | 12.3 µM (active) |
| COC(=O)C(Br)CBr (centres undefined) |  | inactive |  | inactive | inactive | inactive | inactive |  | inactive | inactive | inactive | -3.92% | inactive | inactive | inactive | inactive | -11.9% |  | inactive | inactive |
| CC(c1ccc(O)cc1)(c1ccc(O)cc1)c1ccc(O)cc1 | inactive |  |  |  | inactive | 54.9 µM (active) | inactive | inactive | inactive |  | inactive |  | inactive |  | inactive | 54.5 µM (active) | -42.4% |  |  |  |
